Source: PubChem BioAssay (several laboratories)
A selection: hits, their analogues and other compounds. The true share with any hit is near 3.7%.
tim10-1 inh: growth inhibitors of tim10-1 mutant yeast | S. cerevisiae tim10-1 ts strain growth, BacTiter-Glo, 24 h | inhibition, % at 20 µM | 330,000 tested, 2.2% active;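 active = inhibition of at least 40%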;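 note: mutant grown at 25 °C; 0% = DMSO wells with yeast and 100% = wells holding no yeast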
TIM10 inh: TIM10 yeast growth inhibition; S. cerevisiae TIM10 strain growth, BacTiter-Glo luminescence, 24 h; inhibition, % at 10 µM; 330,000 tested, 1.4% active; AID 463195;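 active = inhibition of 40% or more at the single tested concentration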;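 note: wild-type TIM10 isogenic control strain grown at permissive 25 °C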
NALP3 yeast inh: inhibitors of NALP3 inflammasome in yeast; Yeast reconstituted NLRP3/ASC/caspase-1, beta-gal luminescence, 24 h; inhibition, % at 10 µM; 330,000 tested, 0.39% active; AID 2825;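 active = inhibition of 50% or more; inactive = inhibition below 50%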;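 note: plate controls were induced DMSO wells for no effect and uninduced yeast grown without galactose for full effect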
PfHsp90 set2: reduces growth (ATP signal) of yeast expressing P. falciparum Hsp90; S. cerevisiae expressing PfHsp90, BacTiter-Glo ATP, 48 h; yeast lacking PDR1 and PDR3 efflux regulators; inhibition, % at 9.4 µM; 310,000 tested, 0.32% active; AID 504621;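 active = every replicate shows inhibition above about 80%, whatever the replicate mean, limit read from the data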;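 note: 0% = DMSO neutral controls and 100% = 20 µM radicicol positive controls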
tim23-1 inh: growth inhibitors of tim23-1 mutant yeast; S. cerevisiae tim23-1 growth, BacTiter-Glo luminescence, 24 h; inhibition, % at 20 µM; 330,000 tested, 1.3% active;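 active = growth inhibition of the mutant yeast at or above 50%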;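 note: temperature-sensitive mutant grown at 25 °C; plate controls were DMSO-treated mutant yeast for no effect and medium wells lacking yeast for full effect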
tim10-1 conf: confirmation of tim10-1 mutant yeast growth inhibitors. shares compounds with tim10-1 inh. S. cerevisiae tim10-1 ts strain growth, BacTiter-Glo, 24 h. inhibition, % at 20 µM. 7,400 tested, 56% active. AID 463213;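 active = inhibition of yeast growth at or above a set limit in either of two repeat tests at 20 µM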;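 note: tim10-1 mutant grown at permissive 25 °C to find synthetic lethal compounds; 0% = DMSO yeast wells and 100% = medium wells without yeast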
The depositor's hits bear a star; x = no result given.

SMILES	tim10-1 inh	TIM10 inh	NALP3 yeast inh	PfHsp90 set2	tim23-1 inh	tim10-1 conf
Cc1ccc(NC(=O)NCc2nc3ccccc3n2C)cc1	7	23	-5	-8	14	x
CCCCCCCCCCCCC/C=C/[C@@H](O)[C@@H](N)CO	44*	22	34	21	35	1
O=C(O)COc1ccccc1C(Nc1cccnc1)c1cc(Cl)c2cccnc2c1O (centres undefined)	-1	22	17	5	10	x
COc1ccc(/C=C(\C#N)C(=O)Nc2cccnc2)cc1	7	14	3	45	8	x
COCCCNC(=O)/C(C#N)=C/c1ccc(F)cc1	42*	13	8	-12	48	27
CCOC(=O)c1c(C)[nH]c(=S)c(C#N)c1-c1ccc(OC)cc1	32	14	1	10	13	x
CC(NC(=O)c1cc(Br)cs1)C1CCCO1 (centres undefined)	5	6	-1	-20	13	x
COc1ccc(Cn2c(=S)[nH]c3ccsc3c2=O)cc1	51*	28	-7	-29	21	19
O=C(/C=C/c1ccccc1)N1CCOCC1	-4	4	17	-18	2	x
Cc1ccc(Sc2oc(/C=N/n3cnnc3)cc2Br)cc1	46*	20	29	-11	35	17
CC(=O)N(CCCNC(=O)c1ccccc1)C(=O)c1ccccc1	0	-11	16	-5	-6	x
CCOc1ccccc1/C=N/Nc1ccccc1[N+](=O)[O-]	9	12	-2	12	7	x
Cc1n[nH]c(=S)n1/N=C/c1cccc(OCc2ccccc2)c1	41*	26	26	7	37	28
O=[N+]([O-])c1nn(-c2ccc3c(c2)OCCO3)n(O)c1=NCCCO	16	8	1	-21	4	x
Cc1ccc(C)c(Nc2cc(C)nc(-c3ccccc3O)n2)c1	26	39	-7	7	50	x
COc1cc(/C=C(\C#N)C(=O)NCc2cccs2)ccc1O	42*	28	15	-10	30	28
COc1ccc(C(=O)Nc2ccccc2C(=O)Nc2ccccn2)cc1	43*	17	33	24	45	24
CCOC(=O)[C@H]1[C@H]2COc3ccc(C)cc3[C@@H]2N2C(=O)c3cc(Cl)ccc3NC(=O)[C@@]12C	40*	23	-1	-26	34	17
O=C(Cn1nnc2ccccc21)c1ccc(Cl)cc1	4	-17	-11	-12	15	x
Cc1cc(Cl)ccc1NC(=O)CSc1n[nH]c(N)n1	-6	9	10	-6	0	x
Cc1c(Cl)cccc1NC(=S)N1CCCCCC1	44*	24	11	-13	29	16
CN(C(=O)COC(=O)CCc1c[nH]c2ccccc12)c1ccccc1	43*	19	15	37	41	26
O=C1C(NS(=O)(=O)c2ccc(Br)cc2)=C(N2CCCCC2)C(=O)c2ccccc21	50*	15	5	3	44	14
CCOc1ccccc1Nc1nc(-c2sc(C)nc2C)cs1	47*	31	-6	-2	28	24
Cc1nc(SCc2cccnc2)[nH]c(=O)c1C	-8	2	10	-6	-4	x
SMILES	tim10-1 inh	TIM10 inh	NALP3 yeast inh	PfHsp90 set2	tim23-1 inh	tim10-1 conf
O=C(c1ccccc1)N1CCN(c2ncnc3c2cnn3-c2ccccc2)CC1	18	26	-6	-4	17	x
CC1(C)CC2CC(C)(CN2C(=O)C23CCC(C)(C(=O)C2)C3(C)C)C1 (centres undefined)	43*	-10	4	-4	23	14
COc1ccc(N(CCN2C(=O)c3ccccc3C2=O)C(=O)c2cccc([N+](=O)[O-])c2)cc1	40	35	18	-16	49	35*
COc1ccc([N+](=O)[O-])cc1NCc1ccccc1	43*	9	-35	12	27	19
COCCCNC(=S)N1CCN(c2nc(-c3ccccc3)cs2)CC1	40*	6	24	-26	36	13
O=C(N/N=C/c1ccc(F)cc1)c1ccccc1	-17	-11	-1	5	-7	x
COc1ccccc1C(=O)NC(=O)Nc1c(C)cc(C)cc1C	42*	24	37	22	42	40*
Cc1cccc(C(=O)CC(=O)c2cc(Cl)ccc2O)c1	47*	29	-1	19	41	63*
CCCn1c(SCC(=O)NC2CCCCC2)nnc1-c1cccnc1	-11	5	11	-5	-9	x
Cc1ccc(C)c(/C=N/n2cc(-c3ccccc3)[nH]c2=S)c1	35	35	2	-19	3	x
CCN(CC)CCN(C(=O)/C=C/c1cccs1)c1nc2ccc(Cl)cc2s1	28	35	21	10	33	x
CC(/C=N/Nc1nc(C)cc(C)n1)=C\c1ccc(C(C)C)cc1	46*	20	-3	8	39	35*
CC(C)c1cccc(C(C)C)c1NC(=O)CNCc1ccccc1F	47*	27	-16	-18	13	22
O=C(NCc1ccncc1)c1cn(-c2ccccc2)nc1-c1cccnc1	14	18	20	-6	-5	x
CCOC(=O)/C=C/C(=O)Nc1ccccc1C(=O)NC1CCCCC1	46*	38	21	-8	33	22
CC(C)(C)CC(C)(C)c1ccc(OCCOCC[N+](C)(C)Cc2ccccc2)cc1	42*	14	29	-41	28	-9
CCC(C)(C)c1ccc(OCCCC[n+]2ccccc2)c(C(C)(C)CC)c1	46*	-120	-8	-36	30	37*
CC(C)(C)c1ccc(NC(=O)CNC2CCCc3ccccc32)cc1 (centres undefined)	42*	22	13	21	7	16
O=C(N=C1SC2CS(=O)(=O)CC2N1c1ccc(Cl)cc1Cl)C1CC1 (centres undefined)	1	-3	-4	11	-8	x
COCCN(C(=O)c1ccc(N2CCCC2=O)cc1)c1c(N)n(CC(C)C)c(=O)[nH]c1=O	4	-2	16	x	4	x
COc1ccc(C(=O)N2CCCc3ccccc32)cc1	25	-11	35	1	4	x
CC(C)Sc1oc(-c2ccco2)nc1S(=O)(=O)c1ccccc1	41*	30	20	-9	49	30
COc1ccc(C(=O)c2cnc(/N=C/N(C)C)s2)cc1	44*	28	-1	x	15	36*
COc1cc(CCC(=O)Nc2ccc(Cl)c(C(F)(F)F)c2)cc(OC)c1OC	39	38	2	-2	32	x
COc1ccc(-c2oc3ncnc(NCCCN(C)C)c3c2-c2ccc(OC)cc2)cc1	40*	19	14	-7	17	42*
